Test results reported in PubChem BioAssay (NCI).
Where “and” joins values, the source holds several entries; their conditions need not be identical. Identical values can stand only once. Compounds without any hit were thinned out: in the full panel of roughly 79,000, 15% have a hit. Some structures have more than one record in an assay (separate samples or runs), and their calls can disagree. Calls of active or inactive are those of the source. Cut-off read from the data, not from the text of the source: active = growth inhibition above about 70%; inactive = the rest.

How the values were obtained:
[1] = NCI Yeast Anticancer Drug Screen. Data for the rad50 strain (AID 155);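 note: 0% = growth of vehicle-only cultures of the same strain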; conditions: S. cerevisiae rad50 strain growth inhibition, stronger effect = higher value
Procedure, shortened: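 Cells are treated with compound, grown, and their growth is then scored against vehicle-only cultures of the same repair-deficient yeast strain.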

[2] = NCI Yeast Anticancer Drug Screen. Data for the mec2-1 strain (AID 157); conditions: S. cerevisiae mec2-1 strain, stronger effect = higher value
Procedure, shortened: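 Readout is yeast growth inhibition, normalised to vehicle-treated controls, in the mec2-1 strain exposed to compound.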

[3] = NCI Yeast Anticancer Drug Screen. Data for the sgs1 mgt1 strain (AID 161);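 note: 0% = growth of cultures given vehicle only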; conditions: S. cerevisiae sgs1 mgt1 strain, stronger effect = higher value
Procedure, shortened: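 Growth of a repair-deficient yeast mutant was monitored after compound treatment and expressed as inhibition relative to vehicle-treated cultures.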

[4] = NCI Yeast Anticancer Drug Screen. Data for the cln2 rad14 strain (AID 165);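 note: 0% = growth equal to vehicle treated cultures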; conditions: S. cerevisiae cln2 rad14 strain, stronger effect = higher value
Procedure, shortened: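 Relative to vehicle controls, growth inhibition of compound-treated cln2 rad14 yeast was recorded.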

[5] = NCI Yeast Anticancer Drug Screen. Data for the bub3 strain (AID 167); conditions: S. cerevisiae bub3 mutant strain, stronger effect = higher value
Procedure, shortened: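 Part of a panel of yeast mutants defective in DNA damage repair or cell cycle regulation. Each strain is grown with compound, and inhibition is calculated relative to solvent-treated cultures.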

[6] = NCI Yeast Anticancer Drug Screen. Data for the mlh1 rad18 strain (AID 175); conditions: S. cerevisiae mlh1 rad18 strain growth inhibition, stronger effect = higher value
Procedure, shortened: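 Test agents were incubated with a yeast strain of defined genotype (DNA damage repair defect). Inhibition of growth was derived by comparison with vehicle-exposed cultures.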

[7] = at 5.0 µM (retest, dose inferred, filed as 0.5)
[8] = at 50.0 µM (retest, dose inferred, filed as 5.0)

Measured: growth inhibition

Nc1nc(-c2ccccn2)cc2ccccc12
inactive: [1]; [7] 5% | [1]; [8] 63% | [1]; at 50.0 µM -2.25% | [2]; [7] 25% | [2]; at 50.0 µM -11.2% | [3]; [7] 22% | [3]; at 50.0 µM 4.35% | [4]; [7] 21% | [4]; [8] 62% | [4]; at 50.0 µM 4.4% | [5]; [7] 1% | [5]; [8] 61% | [5]; at 50.0 µM 7.35% | [6]; [7] 29% | [6]; at 50.0 µM 11.1%
active: [2]; [8] 76% | [3]; [8] 77% | [6]; [8] 85%

CCCC1CCC(=C2C(=O)CCC2=O)O1 (configuration not stated)
inactive: [1]; [7] 6% | [1]; [8] 21% | [2]; [7] 2% | [2]; [8] 19% | [3]; [7] 9% | [3]; [8] 26% | [4]; [7] -2% | [4]; [8] 8% | [5]; [7] 8% | [5]; [8] 9% | [6]; [7] 15% | [6]; [8] 35%
-4.75% (inactive) and 90.7% (active): [1]; at 50.0 µM
2.55% (inactive) and 91% (active): [5]; at 50.0 µM
-8.75% (inactive) and 92.2% (active): [2]; at 50.0 µM
-5.55% (inactive) and 92.7% (active): [3]; at 50.0 µM
0.65% (inactive) and 91.2% (active): [4]; at 50.0 µM
-13.1% (inactive) and 90.8% (active): [6]; at 50.0 µM

Oc1ccc(/C=N/NC(=S)NN2CCOCC2)nc1
inactive: [1]; [7] 38% | [2]; [7] 36% | [3]; [7] 42% | [4]; [7] 20% | [5]; [7] 46% | [6]; [7] 42%
active: [1]; [8] 96% | [1]; at 50.0 µM 87% | [2]; [8] 95% | [2]; at 50.0 µM 90.1% | [3]; [8] 95% | [3]; at 50.0 µM 89% | [4]; [8] 91% | [4]; at 50.0 µM 80.8% | [5]; [8] 93% | [5]; at 50.0 µM 88.5% | [6]; [8] 95% | [6]; at 50.0 µM 87.8%

CCOC(=O)c1c(CN2CCNCC2)nc2ccc(Cl)cc2c1-c1ccccc1
inactive: [1]; [7] 30% | [1]; [8] 30% | [1]; at 50.0 µM 29.4% | [2]; [7] 35% | [2]; [8] 35% | [2]; at 50.0 µM 14.2% | [3]; [7] 26% | [3]; [8] 26% | [3]; at 50.0 µM 68% | [4]; [7] 23% | [4]; [8] 23% | [4]; at 50.0 µM 41.1% | [5]; [7] 29% | [5]; [8] 29% | [5]; at 50.0 µM 27.6% | [6]; [7] 32% | [6]; [8] 32% | [6]; at 50.0 µM 39.5%

CC(C)CCC[C@@H](C)[C@H]1CC[C@H]2[C@@H]3CC=C4N5CCCN=C5CC[C@]4(C)[C@H]3CC[C@]12C
inactive: [1]; [7] 2% | [2]; [7] -20% | [3]; [7] -15% | [4]; [7] 0% | [4]; [8] 54% | [5]; [7] 0% | [6]; [7] -8%
active: [1]; [8] 98% | [1]; at 50.0 µM 98% | [2]; [8] 99% | [2]; at 50.0 µM 98.7% | [3]; [8] 89% | [3]; at 50.0 µM 98.5% | [4]; at 50.0 µM 98.2% | [5]; [8] 97% | [5]; at 50.0 µM 98.2% | [6]; [8] 98% | [6]; at 50.0 µM 97.9%

CCC(C)[P+](c1ccccc1)(c1ccccc1)c1ccccc1 (configuration not stated)
inactive: [1]; [7] 2% | [1]; [8] 36% | [1]; at 50.0 µM 62.9% and 33.3% | [2]; [7] 18% | [2]; [8] 60% | [2]; at 50.0 µM 66% and 29.6% | [3]; [7] -8% | [3]; [8] 23% | [3]; at 50.0 µM 53.9% and 19.9% | [4]; [7] -4% | [4]; [8] 25% | [4]; at 50.0 µM 58.1% and 36% | [5]; [7] -3% | [5]; [8] 30% | [5]; at 50.0 µM 57.8% and 36% | [6]; [7] 21% | [6]; [8] 54%
72.4% (active) and 53.9% (inactive): [6]; at 50.0 µM

CCOC(=O)C(Cc1c[nH]c2cc([N+](=O)[O-])ccc12)NS(=O)(=O)c1ccc2ccccc2c1 (configuration not stated)
active: [1]; [8] 96% | [1]; at 50.0 µM 95.3% | [2]; [8] 98% | [2]; at 50.0 µM 97.3% | [3]; [8] 98% | [3]; at 50.0 µM 97.2% | [4]; [8] 94% | [4]; at 50.0 µM 94.2% | [5]; [8] 98% | [5]; at 50.0 µM 97.8% | [6]; [8] 97% | [6]; at 50.0 µM 95.7%
inactive: [1]; [7] -19% | [2]; [7] 2% | [3]; [7] -4% | [4]; [7] -17% | [5]; [7] 9% | [6]; [7] -19%

CCOC(=O)c1c[nH]c2c([N+](=O)[O-])cc(OC)cc2c1=O
inactive: [1]; [7] -1% | [1]; [8] 32% | [1]; at 50.0 µM 10.6% and 61.4% | [2]; [7] 2% | [2]; [8] 21% | [2]; at 50.0 µM 40.1% and 35.2% | [3]; [7] 3% | [3]; [8] 41% | [3]; at 50.0 µM 36% and 16.3% | [4]; [7] -6% | [4]; [8] 24% | [4]; at 50.0 µM -11.7% and -10.1% | [5]; [7] 2% | [5]; [8] 46% | [5]; at 50.0 µM 18.6% and 61% | [6]; [7] 6% | [6]; [8] 42%
56.9% (inactive) and 73% (active): [6]; at 50.0 µM

COC1CC2CCC(C)[C@](O)(O2)C(=O)C(=O)N2CCCCC2C(=O)OC(C(C)CC2CCC(O)C(OC)C2)CC(=O)C(C)C=C(C)C(OC(=O)CN(C)C)C(OC)C(=O)C(C)CC(C)/C=C/C=C/C=C\1C (some centres not stated)
inactive: [1]; [7] 37% | [2]; [7] 46% | [5]; [7] 50%
active: [1]; [8] 97% | [1]; at 50.0 µM 89% | [2]; [8] 97% | [2]; at 50.0 µM 92.5% | [3]; [7] 97% | [3]; [8] 96% | [3]; at 50.0 µM 92% | [4]; [7] 95% | [4]; [8] 94% | [4]; at 50.0 µM 85.4% | [5]; [8] 98% | [5]; at 50.0 µM 91.7% | [6]; [7] 97% | [6]; [8] 96% | [6]; at 50.0 µM 89.8%

c1ccc2c(c1)CNc1ccccc1-2
active: [3]; at 50.0 µM 83.5% | [5]; at 50.0 µM 85.5% | [6]; at 50.0 µM 92.1%
inactive: [1]; [7] 4% | [1]; [8] 58% | [1]; at 50.0 µM 48% | [2]; [7] -10% | [2]; [8] 21% | [2]; at 50.0 µM 42.7% | [3]; [7] 0% | [3]; [8] 66% | [4]; [7] 6% | [4]; [8] 16% | [4]; at 50.0 µM 7.4% | [5]; [7] 47% | [5]; [8] 60% | [6]; [7] 3% | [6]; [8] 45%

CCN(CC)CCCn1c2cc(=O)c(=O)cc-2[nH]c2cc(C)ccc21
active: [3]; [8] 74%
inactive: [1]; [7] 1% | [1]; [8] 58% | [1]; at 50.0 µM 10.4% | [2]; [7] 2% | [2]; [8] 27% | [2]; at 50.0 µM -4.3% | [3]; [7] 2% | [3]; at 50.0 µM 23.6% | [4]; [7] 5% | [4]; [8] 55% | [4]; at 50.0 µM -15.4% | [5]; [7] 3% | [5]; [8] 51% | [5]; at 50.0 µM -8.05% | [6]; [7] 3% | [6]; [8] 52% | [6]; at 50.0 µM 40%

O=C(O)CSCc1ccc(Cl)cc1
inactive: [1]; [7] -2% | [1]; [8] 1% | [1]; at 50.0 µM 3.7% | [2]; [7] 2% | [2]; [8] -3% | [2]; at 50.0 µM -32.9% | [3]; [7] 2% | [3]; [8] 1% | [3]; at 50.0 µM -9.3% | [4]; [7] 0% | [4]; [8] -7% | [4]; at 50.0 µM 29.3% | [5]; [7] 2% | [5]; [8] 4% | [5]; at 50.0 µM 6.1% | [6]; [7] -1% | [6]; [8] -3% | [6]; at 50.0 µM -6.45%

CCCCCCCN
inactive: [1]; [7] 1% | [1]; at 50.0 µM 50% | [2]; [7] -9% | [2]; at 50.0 µM 20.9% | [3]; [7] -2% | [3]; at 50.0 µM 19.9% | [4]; [7] -5% | [4]; [8] 52% | [4]; at 50.0 µM 33.7% | [5]; [7] -2% | [5]; at 50.0 µM 12.1% | [6]; [7] -5% | [6]; at 50.0 µM 48.1%
active: [1]; [8] 89% | [2]; [8] 85% | [3]; [8] 91% | [5]; [8] 86% | [6]; [8] 88%

O=C(OCC(OC(=O)c1ccccc1)C(OC(=O)c1ccccc1)C(OC(=O)c1ccccc1)C(OC(=O)c1ccccc1)c1nn[nH]n1)c1ccccc1 (configuration not stated)
inactive: [1]; [7] 61% and 23% | [2]; [7] 52% and 41% | [3]; [7] 54% and 18% | [4]; [7] 54% and 40% | [6]; [7] 60% and 26%
75% (active) and 16% (inactive): [5]; [7]
active: [1]; [8] 72% and 81% | [1]; at 50.0 µM 93.1% and 90.7% | [2]; [8] 72% and 77% | [2]; at 50.0 µM 87.5% and 89% | [3]; [8] 72% and 75% | [3]; at 50.0 µM 93.3% and 91.6% | [4]; [8] 75% and 82% | [4]; at 50.0 µM 90.2% and 90.3% | [5]; [8] 88% and 74% | [5]; at 50.0 µM 78.6% and 82.8% | [6]; [8] 74% and 81% | [6]; at 50.0 µM 89.2% and 90%
